Reference: ChEMBL document CHEMBL1961873, “Compounds: GSK PKIS; Assays: Nanosyn kinase panel” (2012)

How the values were obtained:
[1] = target: T1, Muscle, skeletal receptor tyrosine-protein kinase (Homo sapiens) (UniProt O15146); settings: at 1 µM;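 note: reported value is the mean percent inhibition of MuSK kinase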
T1 sequence (whole entry): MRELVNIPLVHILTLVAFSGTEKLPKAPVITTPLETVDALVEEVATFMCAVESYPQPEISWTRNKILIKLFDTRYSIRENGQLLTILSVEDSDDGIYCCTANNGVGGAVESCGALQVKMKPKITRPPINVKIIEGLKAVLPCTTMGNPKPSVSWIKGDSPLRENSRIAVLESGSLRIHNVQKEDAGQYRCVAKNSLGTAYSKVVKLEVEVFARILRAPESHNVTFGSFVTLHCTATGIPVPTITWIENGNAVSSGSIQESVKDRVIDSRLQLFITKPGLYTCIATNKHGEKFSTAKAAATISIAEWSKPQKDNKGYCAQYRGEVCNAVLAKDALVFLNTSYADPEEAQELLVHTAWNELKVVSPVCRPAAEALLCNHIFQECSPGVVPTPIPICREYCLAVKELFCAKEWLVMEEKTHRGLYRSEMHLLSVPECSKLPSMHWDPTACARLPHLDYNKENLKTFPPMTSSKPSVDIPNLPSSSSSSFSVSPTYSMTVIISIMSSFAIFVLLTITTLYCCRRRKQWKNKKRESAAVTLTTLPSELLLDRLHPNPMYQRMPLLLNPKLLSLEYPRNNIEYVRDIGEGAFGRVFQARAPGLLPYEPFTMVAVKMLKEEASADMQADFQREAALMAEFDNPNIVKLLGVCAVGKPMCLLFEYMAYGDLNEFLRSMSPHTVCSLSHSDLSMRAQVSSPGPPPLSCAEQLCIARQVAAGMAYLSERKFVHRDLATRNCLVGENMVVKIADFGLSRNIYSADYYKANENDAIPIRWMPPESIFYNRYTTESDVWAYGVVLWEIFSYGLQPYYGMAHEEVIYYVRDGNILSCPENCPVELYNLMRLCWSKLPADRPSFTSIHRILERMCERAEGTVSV

[2] = target: Platelet-derived growth factor receptor alpha (Homo sapiens) (UniProt P16234); settings: at 0.1 µM
[3] = target: Platelet-derived growth factor receptor alpha (Homo sapiens) (UniProt P16234); settings: at 1 µM
[4] = tested on: Platelet-derived growth factor receptor alpha (Homo sapiens), P16234 [D842V]; settings: at 0.1 µM
[5] = tested on: Platelet-derived growth factor receptor alpha (Homo sapiens), P16234 [D842V]; settings: at 1 µM
[6] = tested on: Platelet-derived growth factor receptor alpha (Homo sapiens), P16234 [T674I]; settings: at 0.1 µM
[7] = tested on: Platelet-derived growth factor receptor alpha (Homo sapiens), P16234 [T674I]; settings: at 1 µM
[8] = tested on: Platelet-derived growth factor receptor alpha (Homo sapiens), P16234 [V561D]; settings: at 0.1 µM
[9] = tested on: Platelet-derived growth factor receptor alpha (Homo sapiens), P16234 [V561D]; settings: at 1 µM
[10] = target: Platelet-derived growth factor receptor beta (Homo sapiens) (UniProt P09619); settings: at 0.1 µM
[11] = target: Platelet-derived growth factor receptor beta (Homo sapiens) (UniProt P09619); settings: at 1 µM
[12] = target: Tyrosine-protein kinase FRK (Homo sapiens) (UniProt P42685); settings: at 0.1 µM
[13] = target: Tyrosine-protein kinase FRK (Homo sapiens) (UniProt P42685); settings: at 1 µM
[14] = target: Protein-tyrosine kinase 2-beta (Homo sapiens) (UniProt Q14289); settings: at 0.1 µM
[15] = target: Protein-tyrosine kinase 2-beta (Homo sapiens) (UniProt Q14289); settings: at 1 µM
[16] = target: Proto-oncogene tyrosine-protein kinase receptor Ret (Homo sapiens) (UniProt P07949); settings: at 0.1 µM
[17] = target: Proto-oncogene tyrosine-protein kinase receptor Ret (Homo sapiens) (UniProt P07949); settings: at 1 µM
[18] = tested on: Proto-oncogene tyrosine-protein kinase receptor Ret (Homo sapiens), P07949 [V804L]; settings: at 0.1 µM
[19] = tested on: Proto-oncogene tyrosine-protein kinase receptor Ret (Homo sapiens), P07949 [V804L]; settings: at 1 µM
[20] = tested on: Proto-oncogene tyrosine-protein kinase receptor Ret (Homo sapiens), P07949 [Y791F]; settings: at 0.1 µM

Sequence of Platelet-derived growth factor receptor alpha (Homo sapiens), P16234 [D842V] (P16234 whole entry D842V): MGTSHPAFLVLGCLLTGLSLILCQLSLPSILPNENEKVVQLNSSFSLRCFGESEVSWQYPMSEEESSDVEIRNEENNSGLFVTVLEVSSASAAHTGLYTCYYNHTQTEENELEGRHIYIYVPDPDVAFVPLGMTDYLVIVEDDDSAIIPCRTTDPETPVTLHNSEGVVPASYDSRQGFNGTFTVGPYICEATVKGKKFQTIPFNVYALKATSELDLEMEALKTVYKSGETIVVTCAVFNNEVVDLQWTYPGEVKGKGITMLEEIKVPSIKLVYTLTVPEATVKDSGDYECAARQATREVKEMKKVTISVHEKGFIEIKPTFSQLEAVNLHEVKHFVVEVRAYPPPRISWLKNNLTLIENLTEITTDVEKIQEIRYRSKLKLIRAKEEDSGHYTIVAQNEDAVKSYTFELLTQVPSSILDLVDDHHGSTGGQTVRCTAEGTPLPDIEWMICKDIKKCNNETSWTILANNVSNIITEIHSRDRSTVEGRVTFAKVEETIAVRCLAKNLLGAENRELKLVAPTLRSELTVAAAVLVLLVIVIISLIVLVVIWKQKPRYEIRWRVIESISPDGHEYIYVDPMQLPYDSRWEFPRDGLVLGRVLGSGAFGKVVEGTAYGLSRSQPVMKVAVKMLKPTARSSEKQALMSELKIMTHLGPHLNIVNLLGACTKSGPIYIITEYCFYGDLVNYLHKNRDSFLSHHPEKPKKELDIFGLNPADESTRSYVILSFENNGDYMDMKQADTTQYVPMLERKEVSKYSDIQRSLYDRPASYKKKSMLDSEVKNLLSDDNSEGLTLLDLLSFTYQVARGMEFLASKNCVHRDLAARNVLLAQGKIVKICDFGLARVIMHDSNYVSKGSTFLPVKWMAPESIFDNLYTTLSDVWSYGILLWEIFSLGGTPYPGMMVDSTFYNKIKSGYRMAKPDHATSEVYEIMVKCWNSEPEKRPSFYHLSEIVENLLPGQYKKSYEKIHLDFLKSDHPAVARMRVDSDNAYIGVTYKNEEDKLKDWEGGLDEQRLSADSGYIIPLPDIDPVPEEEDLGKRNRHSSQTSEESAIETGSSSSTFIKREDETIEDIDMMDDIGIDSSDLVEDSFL
Sequence of Protein-tyrosine kinase 2-beta (Homo sapiens) (Q14289 whole entry, looked up): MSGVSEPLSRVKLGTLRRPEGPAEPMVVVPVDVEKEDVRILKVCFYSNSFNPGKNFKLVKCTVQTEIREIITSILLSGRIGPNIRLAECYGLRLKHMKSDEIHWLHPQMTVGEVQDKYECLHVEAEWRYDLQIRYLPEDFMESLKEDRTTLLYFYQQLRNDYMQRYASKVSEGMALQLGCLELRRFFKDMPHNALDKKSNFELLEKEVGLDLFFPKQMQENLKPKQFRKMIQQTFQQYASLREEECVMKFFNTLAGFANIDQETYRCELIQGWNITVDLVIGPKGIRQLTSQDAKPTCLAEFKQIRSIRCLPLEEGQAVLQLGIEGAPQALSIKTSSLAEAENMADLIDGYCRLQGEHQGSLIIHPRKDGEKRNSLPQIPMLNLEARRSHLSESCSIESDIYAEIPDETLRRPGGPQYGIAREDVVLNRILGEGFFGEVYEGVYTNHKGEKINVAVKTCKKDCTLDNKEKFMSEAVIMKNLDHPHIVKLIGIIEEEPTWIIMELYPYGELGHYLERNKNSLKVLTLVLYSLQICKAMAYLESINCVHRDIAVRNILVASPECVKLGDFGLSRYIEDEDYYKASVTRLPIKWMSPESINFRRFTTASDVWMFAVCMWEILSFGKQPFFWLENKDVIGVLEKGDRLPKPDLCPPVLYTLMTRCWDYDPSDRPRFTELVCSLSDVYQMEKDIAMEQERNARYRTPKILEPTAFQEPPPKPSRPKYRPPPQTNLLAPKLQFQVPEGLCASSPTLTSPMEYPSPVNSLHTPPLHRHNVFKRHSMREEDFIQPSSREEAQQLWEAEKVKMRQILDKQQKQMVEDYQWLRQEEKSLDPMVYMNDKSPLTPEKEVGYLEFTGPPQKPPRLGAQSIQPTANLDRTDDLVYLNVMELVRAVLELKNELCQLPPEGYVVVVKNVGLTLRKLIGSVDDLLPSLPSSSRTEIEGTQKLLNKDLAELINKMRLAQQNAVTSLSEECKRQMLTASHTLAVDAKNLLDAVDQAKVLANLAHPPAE
Sequence of Proto-oncogene tyrosine-protein kinase receptor Ret (Homo sapiens), P07949 [V804L] (P07949 whole entry V804L): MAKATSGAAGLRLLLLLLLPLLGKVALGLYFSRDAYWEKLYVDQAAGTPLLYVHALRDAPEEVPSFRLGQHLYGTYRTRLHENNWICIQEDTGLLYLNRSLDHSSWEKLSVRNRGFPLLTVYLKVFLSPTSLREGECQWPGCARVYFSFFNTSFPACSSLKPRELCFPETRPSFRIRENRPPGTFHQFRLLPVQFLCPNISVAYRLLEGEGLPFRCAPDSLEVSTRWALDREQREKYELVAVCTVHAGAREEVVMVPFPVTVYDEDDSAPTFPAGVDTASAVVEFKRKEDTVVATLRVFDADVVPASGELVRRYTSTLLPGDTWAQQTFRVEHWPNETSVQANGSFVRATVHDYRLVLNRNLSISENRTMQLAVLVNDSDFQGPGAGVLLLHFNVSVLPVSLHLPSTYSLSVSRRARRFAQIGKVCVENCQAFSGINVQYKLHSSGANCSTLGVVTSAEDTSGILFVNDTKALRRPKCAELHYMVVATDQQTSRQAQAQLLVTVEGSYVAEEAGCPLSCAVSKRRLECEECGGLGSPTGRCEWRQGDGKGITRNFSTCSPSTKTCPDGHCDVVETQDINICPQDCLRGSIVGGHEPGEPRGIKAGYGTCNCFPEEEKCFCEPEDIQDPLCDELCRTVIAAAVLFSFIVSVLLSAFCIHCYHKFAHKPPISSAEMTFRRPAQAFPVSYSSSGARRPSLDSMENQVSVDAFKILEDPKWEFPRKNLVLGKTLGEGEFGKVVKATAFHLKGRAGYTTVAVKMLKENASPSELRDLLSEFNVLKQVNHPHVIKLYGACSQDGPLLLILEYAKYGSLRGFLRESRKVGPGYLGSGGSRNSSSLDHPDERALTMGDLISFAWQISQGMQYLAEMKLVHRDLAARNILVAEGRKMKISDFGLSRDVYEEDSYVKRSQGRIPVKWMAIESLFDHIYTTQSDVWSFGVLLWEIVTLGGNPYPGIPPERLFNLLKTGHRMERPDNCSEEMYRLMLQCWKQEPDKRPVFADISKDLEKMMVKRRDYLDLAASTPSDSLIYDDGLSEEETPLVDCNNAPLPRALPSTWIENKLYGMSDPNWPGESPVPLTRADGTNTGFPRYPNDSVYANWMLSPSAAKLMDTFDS
Sequence of Platelet-derived growth factor receptor alpha (Homo sapiens), P16234 [V561D] (P16234 whole entry V561D): as the sequence (P16234 whole entry D842V) above, with V561D, V842D counted along it
Sequence of Tyrosine-protein kinase FRK (Homo sapiens) (P42685 whole entry): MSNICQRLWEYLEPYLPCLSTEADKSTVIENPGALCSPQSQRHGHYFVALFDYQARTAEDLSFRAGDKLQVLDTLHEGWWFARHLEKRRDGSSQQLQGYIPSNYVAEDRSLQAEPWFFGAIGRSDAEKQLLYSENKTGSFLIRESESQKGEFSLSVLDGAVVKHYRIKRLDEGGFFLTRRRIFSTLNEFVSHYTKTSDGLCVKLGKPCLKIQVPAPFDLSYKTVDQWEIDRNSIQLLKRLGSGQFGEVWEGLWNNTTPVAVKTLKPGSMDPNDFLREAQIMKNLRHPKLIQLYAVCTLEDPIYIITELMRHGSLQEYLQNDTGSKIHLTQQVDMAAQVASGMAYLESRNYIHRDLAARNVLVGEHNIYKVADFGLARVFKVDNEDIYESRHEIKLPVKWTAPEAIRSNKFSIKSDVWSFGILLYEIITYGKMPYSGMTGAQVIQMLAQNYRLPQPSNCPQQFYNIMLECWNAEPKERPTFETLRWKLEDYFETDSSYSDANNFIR

Compound | inhibition [1] | inhibition [2] | inhibition [3] | inhibition [4] | inhibition [5] | inhibition [6] | inhibition [7] | inhibition [8] | inhibition [9] | inhibition [10] | inhibition [11] | inhibition [12] | inhibition [13] | inhibition [14] | inhibition [15] | inhibition [16] | inhibition [17] | inhibition [18] | inhibition [19] | inhibition [20]
COc1cccc(/C=N/Nc2ncnc3c2cnn3-c2cccc(OC)c2)c1 | 3.43% | 2.69% | 14.9% | 2.84% | 7.96% | 2.59% | 6.59% | 2.65% | 7.82% | 4.05% | 11% | 2.06% | 3.36% | 1% | 10.2% | 0.27% | 6.95% | 0.36% | 1.63% | 3.95%
C/C(Nc1ccc(S(N)(=O)=O)cc1)=C1/C(=O)Nc2ccccc21 | 30.9% | 13.8% | 53.2% | 4.56% | 33.6% | 34.4% | 95.7% | 25% | 62% | 9.96% | 43.1% | 1.09% | 0.76% | -1.67% | 17.8% | 6.38% | 35.9% | 13% | 53.9% | 5.97%
NC(=O)c1cc(-c2ccncc2)cc(-c2ccccc2)c1N | 3.55% | 9.17% | 36.2% | 3.01% | 11.3% | 5.87% | 11.6% | 5.79% | 37.8% | 9.7% | 26% | 3.05% | 7.89% | 10.8% | 13.4% | 6.99% | 27% | 2.8% | 6.36% | 6.34%
COc1cc(N2CCN(C(C)C)CC2)ccc1Nc1nc(Nc2ccc(F)cc2C(=O)NC[C@@H](O)CO)c2cc[nH]c2n1 | 3.79% | 6.23% | 14.1% | 1.85% | 5.49% | 6.54% | 9.18% | 4.51% | 4.42% | 1.36% | 5.07% | 2.85% | 4.03% | 87.3% | 96.5% | 5.61% | 8.19% | 5.31% | 18.4% | 6.02%
Nc1nccc(-c2c(-c3ccc(F)cc3)ncn2C2CCC(O)CC2)n1 (centres undefined) | 4.37% | 2.63% | 21.6% | 2.7% | 14.2% | 0.95% | 0.82% | 5.61% | 21.1% | 5.21% | 30.3% | -0.89% | 5.08% | -2.8% | 2.44% | 3.09% | 19.3% | 0.11% | 5.11% | 3.7%
Fc1ccc(-c2nc3n(c2-c2ccncc2)CCS3)cc1 | 2.27% | 6.42% | 11.1% | 4.17% | 3.44% | 5.4% | 6.09% | -0.4% | 4.82% | 3.87% | 8.35% | 1.92% | 3.19% | 9.18% | 6.63% | 4.05% | 8.81% | 9.59% | 12.6% | 5.15%
Cc1ccc(NC(=O)c2ccoc2)cc1-c1ccc(C(=O)NCC2CC2)cc1 | 1.19% | 3.05% | 4.97% | 0.3% | 0.74% | 0.22% | 4.2% | 0.35% | 1% | 1.42% | -0.8% | 0.1% | 2.51% | 0.3% | -0.07% | 5.24% | 0.04% | 1.71% | 2.38% | 1.45%
Fc1ccc(-c2ncn(C3CCNCC3)c2-c2ccnc(Oc3ccc4c(c3)OCO4)n2)cc1 | 4.22% | 11.8% | 15.7% | 2.99% | 5.32% | 11.5% | 16.1% | 5.05% | 5.41% | 7.36% | 12.7% | 3.01% | 4.4% | 7% | 9.57% | 3.97% | 6.88% | 9.21% | 12.4% | 14.5%
COc1ccc(-c2ccc3c(NC(=O)C4CC4)n[nH]c3n2)cc1 | 3.83% | 3.05% | 12.2% | 1.56% | 5.35% | 3.4% | 7.13% | 4.3% | 9.71% | 1.45% | 5.91% | 0.53% | -0.31% | 0.18% | 6.52% | 0.65% | 1.93% | 6.95% | 9.13% | 0.39%
C#Cc1cccc(Nc2ncnc3ccc(OCCCCNCCS(C)(=O)=O)cc23)c1 | 2.93% | 16.4% | 30.4% | 6.83% | 11.5% | 8.07% | 25.4% | 5.37% | 10.6% | 9.53% | 20.5% | 5.22% | 4.16% | 12.1% | 10.3% | 14.3% | 18.9% | 4.06% | 11.9% | 17.9%
CN(C)CCCNc1nccc(-c2c(-c3ccc(F)cc3)nn3cc(C(F)(F)F)ccc23)n1 | 12.5% | 12.9% | 18.6% | 3.3% | 4.77% | 9.27% | 4.87% | 0.27% | 5.89% | 6.34% | 14.1% | -0.09% | 1.37% | -1.38% | 1.42% | 7.28% | 10.8% | 8.31% | 21.7% | 10.9%
COc1cccc(-n2cnc3c(N/N=C/c4ccncc4)ncnc32)c1 | 17.1% | 17.9% | 53.6% | 4.61% | 45.6% | 2.14% | 18.3% | 10.3% | 51% | 13.2% | 49.9% | -0.1% | 0.9% | -4.12% | 10.5% | 3.89% | 13.9% | -0.06% | 12.5% | 2.51%
COc1ccc2ncn(-c3cc(O[C@H](C)c4ccccc4Cl)c(C(N)=O)s3)c2c1 | 15% | 10.4% | 23.1% | 2.8% | 11.8% | 0.85% | 9.98% | 4.37% | 16.6% | 5.46% | 18.7% | 3.26% | 4.73% | 6.17% | 9.58% | – | 9.64% | 2.37% | 7.27% | 5.2%
